{"source": "PubChem BioAssay AID1159580", "about": "(chemical genetic matrix, 2015)", "assay": "chemical genetic growth profiling, strain panel (AID 1159580);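 further: tested at 20 µM; growth read once vehicle control cultures reached saturation at 30 °C; 1 = growth at the plate median or of vehicle wells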", "conditions": "growth OD", "key": {"[1]": {"conditions": "S. cerevisiae deletion strains, locus YAL013W, strain DEP1, stronger effect = lower value"}, "[2]": {"conditions": "S. cerevisiae deletion strains, locus YBR229C, strain ROT2, stronger effect = lower value"}, "[3]": {"conditions": "S. cerevisiae deletion strains, locus YDL101C, strain DUN1, stronger effect = lower value"}, "[4]": {"conditions": "S. cerevisiae deletion strains, locus YDR150W, strain NUM1, stronger effect = lower value"}, "[5]": {"conditions": "S. cerevisiae deletion strains, locus YEL061C, strain CIN8, stronger effect = lower value"}, "[6]": {"conditions": "S. cerevisiae deletion strains, locus YGR078C, strain PAC10, stronger effect = lower value"}, "[7]": {"conditions": "S. cerevisiae deletion strains, locus YGR229C, strain SMI1, stronger effect = lower value"}, "[8]": {"conditions": "S. cerevisiae deletion strains, locus YHR030C, strain SLT2, stronger effect = lower value"}, "[9]": {"conditions": "S. cerevisiae deletion strains, locus YHR087W, strain rtc3, stronger effect = lower value"}, "[10]": {"conditions": "S. cerevisiae deletion strains, locus YJL187C, strain SWE1, stronger effect = lower value"}, "[11]": {"conditions": "S. cerevisiae deletion strains, locus YJR043C, strain POL32, stronger effect = lower value"}, "[12]": {"conditions": "S. cerevisiae deletion strains, locus YJR075W, strain HOC1, stronger effect = lower value"}, "[13]": {"conditions": "S. cerevisiae deletion strains, locus YLR039C, strain RIC1, stronger effect = lower value"}, "[14]": {"conditions": "S. cerevisiae deletion strains, locus YLR058C, strain SHM2 (second series), stronger effect = lower value"}, "[15]": {"conditions": "S. cerevisiae deletion strains, locus YLR085C, strain ARP6, stronger effect = lower value"}, "[16]": {"conditions": "S. cerevisiae deletion strains, locus YLR262C, strain YPT6, stronger effect = lower value"}, "[17]": {"conditions": "S. cerevisiae deletion strains, locus YML094W, strain GIM5, stronger effect = lower value"}, "[18]": {"conditions": "S. cerevisiae deletion strains, locus YMR219W, strain ESC1, stronger effect = lower value"}, "[19]": {"conditions": "S. cerevisiae deletion strains, locus YMR263W, strain SAP30, stronger effect = lower value"}, "[20]": {"conditions": "S. cerevisiae deletion strains, locus YMR307W, strain GAS1, stronger effect = lower value"}, "[21]": {"conditions": "S. cerevisiae deletion strains, locus YNL153C, strain GIM3, stronger effect = lower value"}, "[22]": {"conditions": "S. cerevisiae deletion strains, locus YNL298W, strain CLA4 (second series), stronger effect = lower value"}, "[23]": {"conditions": "S. cerevisiae deletion strains, locus YNL322C, strain KRE1, stronger effect = lower value"}, "[24]": {"conditions": "S. cerevisiae deletion strains, locus YNR030W, strain Alg12, stronger effect = lower value"}, "[25]": {"conditions": "S. cerevisiae deletion strains, locus YOL006C, strain TOP1, stronger effect = lower value"}, "[26]": {"conditions": "S. cerevisiae deletion strains, locus YPL055C, strain LGE1, stronger effect = lower value"}, "[27]": {"conditions": "S. cerevisiae deletion strains, locus YPL241C, strain CIN2, stronger effect = lower value"}, "[28]": {"conditions": "S. cerevisiae deletion strains, locus YPR135W, strain CTF4, stronger effect = lower value"}, "[29]": {"conditions": "S. cerevisiae strains, strain wild type, stronger effect = lower value"}, "[30]": {"conditions": "S. cerevisiae deletion strains, locus YDL134C, strain PPH21, stronger effect = lower value"}, "[31]": {"conditions": "S. cerevisiae deletion strains, locus YKL190W, strain CNB1, stronger effect = lower value"}}, "note": "Among all 5,500 compounds or so, about 2,000 (36%) were called active. Inconclusive results (about 18%) are left out. The list shows a part of the results. Unmarked numbers belong to inactive results. No stated cut-off is given here; in the data, active means normalized growth mostly below about 0.91 (no sharp cut-off); inconclusive means no clear call, values can overlap the other calls; inactive means mostly above about 0.92.", "data": [{"compound": "C=CCn1c(Sc2ncc([N+](=O)[O-])s2)n[nH]c1=O", "values": [{"measurement": "normalized growth", "setting": "[1]", "result": "0.926 (active)"}, {"measurement": "normalized growth", "setting": "[2]", "result": "0.913 (active)"}, {"measurement": "normalized growth", "setting": "[3]", "result": 0.932}, {"measurement": "normalized growth", "setting": "[4]", "result": 0.929}, {"measurement": "normalized growth", "setting": "[5]", "result": "0.858 (active)"}, {"measurement": "normalized growth", "setting": "[6]", "result": 0.944}, {"measurement": "normalized growth", "setting": "[7]", "result": 0.984}, {"measurement": "normalized growth", "setting": "[8]", "result": 0.775}, {"measurement": "normalized growth", "setting": "[9]", "result": 0.968}, {"measurement": "normalized growth", "setting": "[10]", "result": 0.948}, {"measurement": "normalized growth", "setting": "[11]", "result": 0.968}, {"measurement": "normalized growth", "setting": "[12]", "result": 1}, {"measurement": "normalized growth", "setting": "[13]", "result": 0.8}, {"measurement": "normalized growth", "setting": "[14]", "result": 0.962}, {"measurement": "normalized growth", "setting": "[15]", "result": "0.359 (active)"}, {"measurement": "normalized growth", "setting": "[16]", "result": 0.992}, {"measurement": "normalized growth", "setting": "[17]", "result": "0.813 (active)"}, {"measurement": "normalized growth", "setting": "[18]", "result": 0.975}, {"measurement": "normalized growth", "setting": "[19]", "result": 0.938}, {"measurement": "normalized growth", "setting": "[20]", "result": 0.973}, {"measurement": "normalized growth", "setting": "[21]", "result": "0.815 (active)"}, {"measurement": "normalized growth", "setting": "[22]", "result": "0.675 (active)"}, {"measurement": "normalized growth", "setting": "[23]", "result": 0.996}, {"measurement": "normalized growth", "setting": "[24]", "result": "0.833 (active)"}, {"measurement": "normalized growth", "setting": "[25]", "result": "0.219 (active)"}, {"measurement": "normalized growth", "setting": "[26]", "result": 0.829}, {"measurement": "normalized growth", "setting": "[27]", "result": "0.582 (active)"}, {"measurement": "normalized growth", "setting": "[28]", "result": "0.488 (active)"}, {"measurement": "normalized growth", "setting": "[29]", "result": "0.893 (active)"}]}, {"compound": "CCCCCn1c(Sc2ncc([N+](=O)[O-])s2)n[nH]c1=O", "values": [{"measurement": "normalized growth", "setting": "[1]", "result": "0.592 (active)"}, {"measurement": "normalized growth", "setting": "[2]", "result": "0.463 (active)"}, {"measurement": "normalized growth", "setting": "S. cerevisiae deletion strains, locus YCL061C, strain MRC1, stronger effect = lower value", "result": "0.67 (active)"}, {"measurement": "normalized growth", "setting": "[3]", "result": "0.559 (active)"}, {"measurement": "normalized growth", "setting": "[30]", "result": "0.099 (active)"}, {"measurement": "normalized growth", "setting": "[4]", "result": "0.615 (active)"}, {"measurement": "normalized growth", "setting": "[5]", "result": "0.0768 (active)"}, {"measurement": "normalized growth", "setting": "[6]", "result": "0.499 (active)"}, {"measurement": "normalized growth", "setting": "[8]", "result": "0.0794 (active)"}, {"measurement": "normalized growth", "setting": "[9]", "result": "0.53 (active)"}, {"measurement": "normalized growth", "setting": "[10]", "result": "0.493 (active)"}, {"measurement": "normalized growth", "setting": "[11]", "result": "0.695 (active)"}, {"measurement": "normalized growth", "setting": "[12]", "result": "0.471 (active)"}, {"measurement": "normalized growth", "setting": "[31]", "result": "0.0782 (active)"}, {"measurement": "normalized growth", "setting": "[13]", "result": "0.134 (active)"}, {"measurement": "normalized growth", "setting": "[14]", "result": "0.675 (active)"}, {"measurement": "normalized growth", "setting": "[15]", "result": "0.0989 (active)"}, {"measurement": "normalized growth", "setting": "[16]", "result": "0.123 (active)"}, {"measurement": "normalized growth", "setting": "[17]", "result": "0.22 (active)"}, {"measurement": "normalized growth", "setting": "[18]", "result": "0.624 (active)"}, {"measurement": "normalized growth", "setting": "[19]", "result": "0.669 (active)"}, {"measurement": "normalized growth", "setting": "[21]", "result": "0.0882 (active)"}, {"measurement": "normalized growth", "setting": "[22]", "result": "0.0804 (active)"}, {"measurement": "normalized growth", "setting": "[23]", "result": "0.917 (active)"}, {"measurement": "normalized growth", "setting": "[24]", "result": "0.0933 (active)"}, {"measurement": "normalized growth", "setting": "[26]", "result": "0.292 (active)"}, {"measurement": "normalized growth", "setting": "[27]", "result": "0.1 (active)"}, {"measurement": "normalized growth", "setting": "[28]", "result": "0.186 (active)"}, {"measurement": "normalized growth", "setting": "[29]", "result": "0.0897 (active)"}]}, {"compound": "N#Cc1ccc([N+](=O)[O-])s1", "values": [{"measurement": "normalized growth", "setting": "[1]", "result": "0.726 (active)"}, {"measurement": "normalized growth", "setting": "[2]", "result": "0.446 (active)"}, {"measurement": "normalized growth", "setting": "[3]", "result": "0.201 (active)"}, {"measurement": "normalized growth", "setting": "[30]", "result": "0.0493 (active)"}, {"measurement": "normalized growth", "setting": "[4]", "result": "0.681 (active)"}, {"measurement": "normalized growth", "setting": "[5]", "result": "0.194 (active)"}, {"measurement": "normalized growth", "setting": "[6]", "result": "0.385 (active)"}, {"measurement": "normalized growth", "setting": "[7]", "result": 0.992}, {"measurement": "normalized growth", "setting": "[8]", "result": "0.0826 (active)"}, {"measurement": "normalized growth", "setting": "[9]", "result": "0.379 (active)"}, {"measurement": "normalized growth", "setting": "[10]", "result": "0.261 (active)"}, {"measurement": "normalized growth", "setting": "[11]", "result": "0.564 (active)"}, {"measurement": "normalized growth", "setting": "[12]", "result": "0.198 (active)"}, {"measurement": "normalized growth", "setting": "[31]", "result": "0.0802 (active)"}, {"measurement": "normalized growth", "setting": "[13]", "result": "0.346 (active)"}, {"measurement": "normalized growth", "setting": "[14]", "result": "0.461 (active)"}, {"measurement": "normalized growth", "setting": "[15]", "result": "0.121 (active)"}, {"measurement": "normalized growth", "setting": "[16]", "result": "0.588 (active)"}, {"measurement": "normalized growth", "setting": "[17]", "result": "0.271 (active)"}, {"measurement": "normalized growth", "setting": "[18]", "result": "0.7 (active)"}, {"measurement": "normalized growth", "setting": "[19]", "result": "0.46 (active)"}, {"measurement": "normalized growth", "setting": "[21]", "result": "0.382 (active)"}, {"measurement": "normalized growth", "setting": "[22]", "result": "0.105 (active)"}, {"measurement": "normalized growth", "setting": "[23]", "result": 1.01}, {"measurement": "normalized growth", "setting": "[24]", "result": "0.096 (active)"}, {"measurement": "normalized growth", "setting": "[25]", "result": "0.115 (active)"}, {"measurement": "normalized growth", "setting": "[26]", "result": "0.547 (active)"}, {"measurement": "normalized growth", "setting": "[27]", "result": "0.0815 (active)"}, {"measurement": "normalized growth", "setting": "[28]", "result": "0.186 (active)"}]}, {"compound": "N#CC(C#N)=Cc1ccc([N+](=O)[O-])c(O)c1", "values": [{"measurement": "normalized growth", "setting": "S. cerevisiae deletion strains, locus YAL040C, strain CLN3, stronger effect = lower value", "result": 1.04}, {"measurement": "normalized growth", "setting": "S. cerevisiae deletion strains, locus YCL061C, strain MRC1 (second series), stronger effect = lower value", "result": 0.991}, {"measurement": "normalized growth", "setting": "S. cerevisiae deletion strains, locus YDR363W, strain ESC2, stronger effect = lower value", "result": 0.968}, {"measurement": "normalized growth", "setting": "S. cerevisiae deletion strains, locus YER002W, strain NOP16, stronger effect = lower value", "result": 0.956}, {"measurement": "normalized growth", "setting": "[20]", "result": 1.01}, {"measurement": "normalized growth", "setting": "S. cerevisiae deletion strains, locus YNL128W, strain TEP1, stronger effect = lower value", "result": 0.966}, {"measurement": "normalized growth", "setting": "S. cerevisiae deletion strains, locus YNL175C, strain NOP13, stronger effect = lower value", "result": 0.953}, {"measurement": "normalized growth", "setting": "S. cerevisiae deletion strains, locus YNL197C, strain WHI3, stronger effect = lower value", "result": 0.955}, {"measurement": "normalized growth", "setting": "S. cerevisiae deletion strains, locus YNL224C, strain SQS1, stronger effect = lower value", "result": 0.988}, {"measurement": "normalized growth", "setting": "S. cerevisiae deletion strains, locus YOR083W, strain WHI5 (second series), stronger effect = lower value", "result": 0.992}, {"measurement": "normalized growth", "setting": "[27]", "result": 0.988}]}]}
